Compounds without any hit were thinned out: in the full panel of roughly 83,000, 20% have a hit.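 48-hour exposure, single concentration, 96-well plates; percent growth endpoint where 0 means no net growth. Active: below 10.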 A number with no mark means an inactive call. Active and inactive are the calls of the source.

For this assay, the system named is LOX IMVI melanoma. Nature of the assay: NCI-60 one-dose screen, 48 h (100 = growth as untreated, 0 = no growth, -100 = all killed). The settings on record: 10 µM unless noted.
Consider `NC(=O)c1c(NC(=O)c2ccc(Cl)cc2)sc2c1CCC(=O)C2`, for which the growth was 56.5%.

Regarding `COc1ccc(/C(C)=C(\c2ccc(OCCN3CCCCCC3)cc2)c2ccc(OC(=O)c3ccccc3)cc2)cc1`, the growth is -51% (active).

Regarding `Clc1ccc(-c2cn3ccsc3n2)c(Cl)c1Cl`, the growth was 80.7%.

On to `COc1ccc(Cl)cc1Nc1nc(C(F)(F)F)ccc1C(=O)N/N=C/c1ccccc1Cl`, for which the growth was -13.6% (active).

With `Cc1cc(C)cc(Nc2ccc([N+](=O)[O-])c(NCCN3CCOCC3)n2)c1`, the growth was 15.7%.

For the compound `C=CCn1c(SCC(=O)Nc2ccc(C(=O)/C=C/c3cc(OC)c(OC)c(OC)c3)cc2)nnc1-c1cc(-c2ccc(OC)cc2)nc2ccccc12`, the growth is 94.9%.

As to `C#CCOc1cccc(-c2ncc3cc(NC(=O)CCl)ccc3n2)c1`, the growth is -50.4% (active).

Take `Cn1cc(-c2nn3cc(-c4ccccc4)nc3s2)c2ccccc21`: the growth was 79.4%.

For the compound `Cc1cc2nc3c4ccccc4n(CCN(C)C)c3nc2cc1C`, the growth was -63.2% (active).

Take `CCC(C)Nc1ccc(NC(C)CC)cc1` (stereo not given): the growth is 74%.

Regarding `O=C(CCCCCCN1CC(=O)N2[C@@H](C3CCCCC3)c3[nH]c4ccccc4c3C[C@H]2C1=O)NO`, the growth is -3.25% (active).

Regarding `C(/C=C/c1ccccc1)=Nc1ccc(CCc2ccc(N=C/C=C/c3ccccc3)cc2)cc1`, the growth is 73.1%.

Regarding `Cc1c2ccccc2nc2c1ccc1cccnc12`, the growth was 105%.

In the case of `Cc1ncc(C(=O)Nc2ccc(CN3CCN(C)CC3)c(C(F)(F)F)c2)cc1C#Cc1cnc(N)c2cnccc12`, the growth is -90.1% (active).

For the compound `CC(C)(C)C(=O)/C=C/c1ccc([N+](=O)[O-])cc1`, the growth is 36.9%.

Regarding `N#Cc1c(-c2ccccc2)nc2c(c(-c3ccccc3)nn2-c2ccccc2)c1-c1ccc(N2CCOCC2)cc1`, the growth was 51.6%.

For the compound `Cc1ccc(C)n1/C=C/n1c(C)ccc1C`, the growth was 105%.

As to `CN(C)Cc1ccc(C(=O)Nc2ccc3ncnc(Nc4ccc(Oc5cccc(F)c5)c(Cl)c4)c3c2)cc1`, the growth is -96.2% (active).

On to `O=c1[nH]cnc2c1C(c1ccc(Br)cc1)c1sc3c(F)cccc3c1O2` (stereo not given), for which the growth is 99.2%.

For `CS(=O)(=O)Nc1cncc(-c2ccc3ncnc(Nc4ccc(F)c(Cl)c4)c3c2)c1`, the growth was 28.3%.

Take `Cc1cc(N2CCN(C)CC2)nc(NCc2cc(Nc3ccnc4cc(Cl)ccc34)ccc2F)n1`: the growth is -70.1% (active).

With `COc1ccc(-c2ccc(=O)oc2C#Cc2cc(OC)c(OC)c(OC)c2)cc1O`, the growth was 23.5%.

`COc1cc(/C=C2\C(=O)N(c3c(Cl)cccc3Cl)c3ccccc32)cc(OC)c1OCCCCCCn1c2ccccc2c(=O)c2ccccc21`: the growth is 98.4%.

On to `CC/C=C1/C(=O)C=C[C@@H]1C/C=C\CCCC(=O)OC`, for which the growth was -63.9% (active).

Turning to `COc1ccc2c(c1)c(-c1nonc1-c1cn(C)c3ccc(OC)cc13)cn2C`, the growth was 39.7%.

Regarding `C=C1C(=O)O[C@H]2[C@H]1CC/C(COC(=O)/C=C\C(=O)NCc1ccc(Cn3c(=O)sn(-c4ccccc4)c3=O)cc1)=C\CC[C@@]1(C)O[C@@H]21`, the growth is 76%.

For `Cc1nn(-c2ccccc2)c(/N=C/N(C)C)c1/C=C/C(=O)c1ccc(Cl)cc1`, the growth was 49%.

With `C#CC#CC#CC#CC#CC#CC#CC#CCC1OCC(COC(=O)O[C@@H](C(=O)O[C@H]2C[C@@]3(O)[C@@H](OC(=O)c4ccccc4)[C@@H]4[C@]5(OC(C)=O)CO[C@@H]5C[C@H](O)[C@@]4(C)C(=O)[C@H](OC(C)=O)C(=C2C)C3(C)C)[C@@H](NC(=O)c2ccccc2)c2ccccc2)O1` (stereo not given in full), the growth was 26.9%.

As for `COc1ccc(/C=C/C(=O)c2cc3c(N)c(C(=O)Nc4ccc(OC)cc4)sc3nc2C)cc1`, the growth is 31.6%.

As for `N=C(N)c1ccc(-c2ccc(-c3ccc(Cl)cc3)o2)o1`, the growth was -73% (active).

In the case of `COc1ccc(-c2nnc(SCC(=O)Nc3ccc(/C(C)=N\O)cc3)n2-c2ccccc2)cc1OC`, the growth was 80.1%.

Turning to `Cc1ccc(-c2nc(C#N)c(S(=O)(=O)NCCO)o2)cc1`, the growth was 46.4%.

Take `N#CC(C#N)N=Nc1ccc(Cl)cc1Cl`: the growth is 94.8%.

Take `C=CCOC(=O)C1=C(C)NC(=O)NC1c1c(Cl)n(C)c2ccccc12` (stereo not given): the growth is 102%.

As to `CCCCCCCCn1ccc2cc(NC(=O)Cn3cc(CN4CCCCCC4)nn3)ccc21`, the growth is -90.8% (active).

`O=C(CN1C(=O)NC2NC(=O)NC21)N/N=C/c1ccc(Cl)cc1Cl` (stereo not given): the growth is 103%.

Consider `COc1cc(C2=NN(C(C)=O)C(c3ccc(N(C)C)cc3)C2)cc(OC)c1OC` (stereo not given), for which the growth is 96.5%.

Regarding `COc1cccc(/C=C/C(=O)c2cc3c(N)c(C(=O)Nc4cccc(Cl)c4C)sc3nc2C)c1`, the growth was -64.2% (active).

With `CCCn1c(=S)sc2c1nc(C)n1c(Nc3ccccc3)nnc21`, the growth is 66.2%.

`OC(c1ccccc1)(c1ccccc1)c1ccccc1-c1ccccc1`: the growth is 87.2%.

The values are drawn from PubChem BioAssay (NCI).
